# Reference: PubChem BioAssay (Tox21)
# Inconclusive results are not listed. Entries that show only a call come without a potency. The source made the active and inactive calls. The call rests on the fitted dose curve; in most records, active means well fitted cell-killing curve with a large enough effect in the repeat runs; inconclusive means weak or mixed curves, or effect the other way; inactive means flat fitted curve, though single readings scatter.
# Experiment: qHTS assay to identify small molecule antagonists of the constitutive androstane receptor (CAR) signaling pathway - cell viability counter screen (AID 1224837); further: nearly all actives have a fitted effect of over 45% in size
# Settings: HepG2-CYP2B6-hCAR viability, CellTiter-Fluor, 23 h, co-treated with 50 nM CITCO; series mostly up to 92.4 µM
# Method in brief: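 In quantitative HTS format, compounds at 15 concentrations were applied to HepG2 cells double-transfected with hCAR and CYP2B6-2.2kb under 50 nM CITCO stimulation; live-cell protease activity was read after 23 hr via CellTiter-Fluor.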
row,Compound,Potency
1,O=C1C(c2[nH]c3ccccc3c2O)=Nc2ccccc21,inactive
2,C=Cc1ccc(C)cc1,inactive
3,CC(=O)OC1CC(C)OC(C)O1 (centres undefined),inactive
4,CCCCCCCCCCCCCCCCO,inactive
5,CCOCC(=O)O,inactive
6,N#Cc1ccccc1,inactive
7,O=[N+]([O-])c1ccc2nc[nH]c2c1,inactive
8,CCNC(=S)NCC,inactive
9,COc1cc(OC)c(C(=O)CCCN2CCCC2)c(OC)c1,inactive
10,CC(C)c1cccc(C(C)C)c1,inactive
11,CCO[Si](CCCN)(OCC)OCC,inactive
12,O=C(OCC1CCC2OC2C1)C1CCC2OC2C1 (centres undefined),inactive
13,OCc1cccc(Oc2ccccc2)c1,inactive
14,O=C1CCCC1,inactive
15,CC(C)CCCCCCCOC(=O)CCCCC(=O)OCCCCCCCC(C)C,inactive
16,C=CCCCCCCCCC(=O)O,inactive
17,COCCCN,inactive
18,CCOC(=O)n1ccn(C)c1=S,inactive
19,C=C(C)C(=O)OCC(C)C,inactive
20,CC1(C)CC(N)CC(C)(CN)C1 (centres undefined),inactive
21,COc1ccccc1OCC(O)CO (centres undefined),inactive
22,CCCCC(C=O)CC (centres undefined),inactive
23,CC(C)(C)c1cc(Cc2cc(C(C)(C)C)c(O)c(C(C)(C)C)c2)cc(C(C)(C)C)c1O,inactive
24,Clc1ccccn1,inactive
